Bioassay records deposited in PubChem BioAssay by several laboratories.
Only some compounds are listed: those with a hit (about 4.1% of all), similar ones and a draw of the others.
Peg3 prom inh-1 – Peg3 promoter activity inhibition. inhibition, % at 20 µM. 1.7% of 360,000 active. HeLa PEG-Prom luciferase reporter, luminescence, overnight;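 active = inhibition of at least 50% at 20 µM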
TRPM1 prom inh – reduces MITF-dependent TRPM1 promoter luciferase signal | SK-MEL-5 TRPM1 promoter luciferase, 24 h | inhibition, % at 12.5 µM | 0.83% of 330,000 active;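 active = mean inhibition across replicates of 60% or more, whatever share of single replicates reaches that level; inconclusive = some that reach 60%, reason not given; inactive = mean inhibition across replicates below 60%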
TWEAK-Fn14 inh – TWEAK-Fn14 signaling inhibition | inhibition, % at 10 µM | 2% of 360,000 active | TWEAK-stimulated Fn14 reporter cells, luciferase luminescence, 8 h; in the data active = inhibition above about 50%
Shn3 inh set2 – inhibitors of Schnurri-3 3'UTR reporter in osteoblasts; Clone20 osteoblast Shn3 3'UTR firefly luciferase, 24 h; inhibition, % at 12.5 µM; 0.52% of 360,000 active;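 active = mean inhibition of at least 75% with every replicate also reaching 75%; inconclusive = mean inhibition at least 75% but some replicate below; inactive = mean inhibition below 75%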;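 note: 0% = median of neutral control wells and 100% = pilot-screen positive control compound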
TROY signal inh – inhibitors of TROY-dependent NF-kB signaling; 0.98% of 360,000 active; Q293 LMP1-TROYcd NF-kB luciferase reporter, 4 h; inhibition, % at 10 µM;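 active = compounds whose plate-normalised and pattern-corrected inhibition of the luciferase reporter signal at the single screening dose is 50% or more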
EBV LMP1 NFkB – inhibitors of Epstein-Barr LMP1-induced NF-kappaB reporter. LMP1-induced NF-kappaB luciferase reporter cells, luminescence. inhibition, % at 12.5 µM. 0.69% of 350,000 active; in the data active = inhibition above about 41%; inconclusive = no clear call, values can overlap the other calls;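 note: 0% = neutral control wells and 100% = reference inhibitor control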
Peg3 prom inh-2 – confirmation of Peg3 promoter inhibitors; 84% of 1,300 active; inhibition, % at 20 µM; shares compounds with Peg3 prom inh-1; HeLa PEG-Prom luciferase reporter, luminescence, overnight;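 active = at 20 µM dose, 40% or more inhibition averaged across four replicates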
The depositor's hits bear a star; ? = inconclusive; nt = not tested or not shown.

SMILES | Peg3 prom inh-1 | TRPM1 prom inh | TWEAK-Fn14 inh | Shn3 inh set2 | TROY signal inh | EBV LMP1 NFkB | Peg3 prom inh-2
CN(CC(=O)N1CCCCCC1)S(=O)(=O)c1ccc(F)cc1 | -99 | -33 | -14 | -44 | -5 | -11 | nt
OCCNCc1cc(Br)ccc1OCc1ccc(Cl)cc1Cl | 65* | 20 | 16 | 53 | -4 | 14 | 62*
Cc1cccc(NC(=O)c2ccc3c(c2)OCCO3)c1 | -66 | -4 | 36 | -13 | 3 | 9 | nt
CCN(CC)CCSc1nnc2c3cc(C)ccc3n(Cc3ccccc3)c2n1 | 64* | nt | -8 | 18 | 5 | nt | 46*
CC(C)c1nnc(NC(=O)CC(=O)Nc2ccccc2C(=O)O)s1 | 57* | 32 | 83* | 21 | 28 | 31 | 34
Cc1csc(NC(=O)c2ccc(N3CCCC3=O)cc2)n1 | 64* | 43 | 90* | 39 | 70* | 69* | 46*
CCc1cccc(CC)c1NC(=S)NCCc1c(C)[nH]c2ccc(C)cc12 | 69* | 3 | -36 | 17 | 6 | -5 | 85*
Cc1ccc(C(=O)N(C)CC(=O)Nc2ccc(Cl)c(C(F)(F)F)c2)cc1S(=O)(=O)N1CCCCC1 | 27 | 4 | 16 | 31 | 30 | 9 | nt
O=C(NCCc1ccccc1)c1ccc2c(c1)OCCO2 | 105* | 88* | 99* | 84 | 83* | 84* | 90*
O=C1CCC2S/C(=C/Nc3ccc(C(F)(F)F)cc3)C(=O)N12 (configuration not stated) | 67* | 86* | 86* | 57 | -37 | 51* | 89*
CCOC(=O)c1nnn(-c2nonc2N)c1-c1ccc(OC)cc1 | 3 | 0 | -10 | -6 | 9 | 7 | nt
CN(C(=O)COC(=O)c1ccc2[nH]c3c(c2c1)CCCC3)C1CCS(=O)(=O)C1 (configuration not stated) | -17 | -3 | -3 | -5 | -7 | -7 | nt
COc1cc(/C=N/N2C(=O)c3ccccc3NC2(C)c2cccc([N+](=O)[O-])c2)cc(Br)c1O (configuration not stated) | -24 | 9 | -29 | -18 | -62 | 2 | nt
Cc1ccc2nc(N(CCCN(C)C)C(=O)c3ccc4c(c3)CCCC4)sc2c1 | 108* | ? | 8 | 3 | 0 | -10 | 98*
COc1ccc(OCc2cc(C(=O)N(C)C(C)c3ccon3)no2)c(Cl)c1 (configuration not stated) | -233 | -68 | -41 | -16 | -19 | -24 | nt
Cn1nnnc1Sc1ncnc2scc(-c3ccsc3)c12 | 95* | 82* | 72* | -20 | 33 | 43* | 96*
C/C(=N\NC(=O)c1n[nH]c2c1CCC2)c1cccs1 | 94* | 65* | 96* | 72 | 63* | 74* | 72*
CCCC1(c2ccccc2)NC(=O)N(CC(=O)Nc2cc(OC)cc(OC)c2)C1=O (configuration not stated) | 4 | 4 | 24 | -1 | 6 | -9 | nt
COc1ccccc1Nc1nc(-c2sc(N)nc2C)cs1 | -48 | 1 | 1 | 2 | -21 | -6 | nt
COc1ccc(-c2c(-c3cc(OC)cc(OC)c3)n(C)c3ccc(-c4ccc(S(N)(=O)=O)cc4)cc23)cc1 | 53* | 6 | -41 | 24 | 8 | 11 | 30
O=C1C(=Cc2ccc(F)cc2)Cc2ccccc21 | -106 | nt | -35 | -19 | -59 | nt | nt
CCN(CCN(C)C)C(=O)C1CCN(S(=O)(=O)c2c(C)noc2/C=C/c2ccccc2F)CC1 | 90* | 45 | -58 | -8 | 0 | -7 | 51*
CN1C(=O)[C@@H]2[C@@H]3C[C@@H]([C@H]4ON=C(c5ccccc5OCC#N)[C@@H]34)[C@@H]2C1=O | 13 | 1 | 4 | -3 | -31 | -3 | nt
CC(C)=CCN1CCN(Cc2cnc(C)s2)CC1CCO (configuration not stated) | -7 | -7 | 15 | 13 | 16 | -5 | nt
CCCN(CC(=O)Nc1cc(Cl)cc(Cl)c1)CC(=O)Nc1ccc(F)c(F)c1F | 87* | -21 | 49 | 10 | 42 | -6 | 91*
COc1cccc(C(=O)Nc2ccc(-c3nc4ccccc4o3)c(O)c2)c1 | -84 | -13 | 6 | -16 | 21 | -5 | nt
